The supplement of paper PMC11001985
Values without a mark were called inactive.

Chain of UniProt Q13813 (Q13813 whole entry): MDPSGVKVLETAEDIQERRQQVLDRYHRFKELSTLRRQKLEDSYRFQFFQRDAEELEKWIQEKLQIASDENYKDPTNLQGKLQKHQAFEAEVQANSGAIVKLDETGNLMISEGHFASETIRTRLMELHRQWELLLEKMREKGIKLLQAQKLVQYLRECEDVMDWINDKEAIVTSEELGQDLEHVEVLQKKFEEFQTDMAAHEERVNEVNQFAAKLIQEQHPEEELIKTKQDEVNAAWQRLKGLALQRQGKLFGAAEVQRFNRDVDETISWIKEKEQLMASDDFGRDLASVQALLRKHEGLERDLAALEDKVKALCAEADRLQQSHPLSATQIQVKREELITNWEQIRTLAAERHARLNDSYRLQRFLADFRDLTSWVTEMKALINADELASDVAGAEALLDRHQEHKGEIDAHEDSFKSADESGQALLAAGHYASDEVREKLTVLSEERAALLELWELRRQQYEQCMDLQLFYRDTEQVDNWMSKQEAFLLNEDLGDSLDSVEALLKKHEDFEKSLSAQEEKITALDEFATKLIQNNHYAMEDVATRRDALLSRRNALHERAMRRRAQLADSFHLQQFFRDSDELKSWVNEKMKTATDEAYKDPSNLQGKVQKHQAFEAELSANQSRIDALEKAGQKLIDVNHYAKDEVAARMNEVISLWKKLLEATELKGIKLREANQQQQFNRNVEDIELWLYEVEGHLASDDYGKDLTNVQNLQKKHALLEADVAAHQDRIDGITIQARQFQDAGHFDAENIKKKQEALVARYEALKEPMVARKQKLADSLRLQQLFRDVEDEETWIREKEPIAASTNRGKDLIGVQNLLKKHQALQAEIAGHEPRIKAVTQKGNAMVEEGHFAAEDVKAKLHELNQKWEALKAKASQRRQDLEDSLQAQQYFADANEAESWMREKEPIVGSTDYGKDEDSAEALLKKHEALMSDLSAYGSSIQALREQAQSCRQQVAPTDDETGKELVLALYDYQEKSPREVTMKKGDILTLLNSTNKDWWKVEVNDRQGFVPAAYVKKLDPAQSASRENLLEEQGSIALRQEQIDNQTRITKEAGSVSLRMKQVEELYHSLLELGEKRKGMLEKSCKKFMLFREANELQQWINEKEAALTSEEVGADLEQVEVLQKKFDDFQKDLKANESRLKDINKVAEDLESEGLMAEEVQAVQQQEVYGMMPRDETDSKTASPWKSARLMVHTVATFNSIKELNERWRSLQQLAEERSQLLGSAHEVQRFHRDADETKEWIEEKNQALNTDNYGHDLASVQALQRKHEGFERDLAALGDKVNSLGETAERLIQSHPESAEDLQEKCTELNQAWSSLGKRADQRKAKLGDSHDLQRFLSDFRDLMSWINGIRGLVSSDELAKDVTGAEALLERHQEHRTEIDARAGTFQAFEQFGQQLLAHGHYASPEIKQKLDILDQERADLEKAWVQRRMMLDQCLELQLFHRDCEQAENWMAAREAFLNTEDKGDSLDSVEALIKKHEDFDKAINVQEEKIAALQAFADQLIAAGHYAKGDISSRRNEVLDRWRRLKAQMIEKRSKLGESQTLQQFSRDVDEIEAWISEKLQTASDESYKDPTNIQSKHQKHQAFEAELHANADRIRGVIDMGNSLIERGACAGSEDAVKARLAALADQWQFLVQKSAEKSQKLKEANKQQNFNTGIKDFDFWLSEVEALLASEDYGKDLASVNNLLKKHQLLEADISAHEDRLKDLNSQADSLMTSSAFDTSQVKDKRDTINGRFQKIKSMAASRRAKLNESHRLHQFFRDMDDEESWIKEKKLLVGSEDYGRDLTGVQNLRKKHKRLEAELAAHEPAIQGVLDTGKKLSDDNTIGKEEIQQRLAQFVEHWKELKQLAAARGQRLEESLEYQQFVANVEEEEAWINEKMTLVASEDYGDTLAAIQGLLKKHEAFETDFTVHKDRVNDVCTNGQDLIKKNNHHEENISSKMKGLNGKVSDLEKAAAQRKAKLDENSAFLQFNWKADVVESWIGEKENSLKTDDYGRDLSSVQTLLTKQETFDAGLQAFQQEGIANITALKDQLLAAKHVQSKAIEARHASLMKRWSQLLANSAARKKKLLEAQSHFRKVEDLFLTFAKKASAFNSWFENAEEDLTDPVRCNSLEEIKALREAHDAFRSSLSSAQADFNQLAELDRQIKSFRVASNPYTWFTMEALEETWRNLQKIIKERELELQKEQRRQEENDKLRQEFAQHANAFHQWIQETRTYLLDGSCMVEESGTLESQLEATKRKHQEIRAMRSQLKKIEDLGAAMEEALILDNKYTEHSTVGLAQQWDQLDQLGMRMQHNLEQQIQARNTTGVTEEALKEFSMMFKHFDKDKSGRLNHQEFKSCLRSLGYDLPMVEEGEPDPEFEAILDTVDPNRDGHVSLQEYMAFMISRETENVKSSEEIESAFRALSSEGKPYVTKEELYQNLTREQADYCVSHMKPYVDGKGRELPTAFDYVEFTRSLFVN
Chain of UniProt Q13332 (Q13332 whole entry): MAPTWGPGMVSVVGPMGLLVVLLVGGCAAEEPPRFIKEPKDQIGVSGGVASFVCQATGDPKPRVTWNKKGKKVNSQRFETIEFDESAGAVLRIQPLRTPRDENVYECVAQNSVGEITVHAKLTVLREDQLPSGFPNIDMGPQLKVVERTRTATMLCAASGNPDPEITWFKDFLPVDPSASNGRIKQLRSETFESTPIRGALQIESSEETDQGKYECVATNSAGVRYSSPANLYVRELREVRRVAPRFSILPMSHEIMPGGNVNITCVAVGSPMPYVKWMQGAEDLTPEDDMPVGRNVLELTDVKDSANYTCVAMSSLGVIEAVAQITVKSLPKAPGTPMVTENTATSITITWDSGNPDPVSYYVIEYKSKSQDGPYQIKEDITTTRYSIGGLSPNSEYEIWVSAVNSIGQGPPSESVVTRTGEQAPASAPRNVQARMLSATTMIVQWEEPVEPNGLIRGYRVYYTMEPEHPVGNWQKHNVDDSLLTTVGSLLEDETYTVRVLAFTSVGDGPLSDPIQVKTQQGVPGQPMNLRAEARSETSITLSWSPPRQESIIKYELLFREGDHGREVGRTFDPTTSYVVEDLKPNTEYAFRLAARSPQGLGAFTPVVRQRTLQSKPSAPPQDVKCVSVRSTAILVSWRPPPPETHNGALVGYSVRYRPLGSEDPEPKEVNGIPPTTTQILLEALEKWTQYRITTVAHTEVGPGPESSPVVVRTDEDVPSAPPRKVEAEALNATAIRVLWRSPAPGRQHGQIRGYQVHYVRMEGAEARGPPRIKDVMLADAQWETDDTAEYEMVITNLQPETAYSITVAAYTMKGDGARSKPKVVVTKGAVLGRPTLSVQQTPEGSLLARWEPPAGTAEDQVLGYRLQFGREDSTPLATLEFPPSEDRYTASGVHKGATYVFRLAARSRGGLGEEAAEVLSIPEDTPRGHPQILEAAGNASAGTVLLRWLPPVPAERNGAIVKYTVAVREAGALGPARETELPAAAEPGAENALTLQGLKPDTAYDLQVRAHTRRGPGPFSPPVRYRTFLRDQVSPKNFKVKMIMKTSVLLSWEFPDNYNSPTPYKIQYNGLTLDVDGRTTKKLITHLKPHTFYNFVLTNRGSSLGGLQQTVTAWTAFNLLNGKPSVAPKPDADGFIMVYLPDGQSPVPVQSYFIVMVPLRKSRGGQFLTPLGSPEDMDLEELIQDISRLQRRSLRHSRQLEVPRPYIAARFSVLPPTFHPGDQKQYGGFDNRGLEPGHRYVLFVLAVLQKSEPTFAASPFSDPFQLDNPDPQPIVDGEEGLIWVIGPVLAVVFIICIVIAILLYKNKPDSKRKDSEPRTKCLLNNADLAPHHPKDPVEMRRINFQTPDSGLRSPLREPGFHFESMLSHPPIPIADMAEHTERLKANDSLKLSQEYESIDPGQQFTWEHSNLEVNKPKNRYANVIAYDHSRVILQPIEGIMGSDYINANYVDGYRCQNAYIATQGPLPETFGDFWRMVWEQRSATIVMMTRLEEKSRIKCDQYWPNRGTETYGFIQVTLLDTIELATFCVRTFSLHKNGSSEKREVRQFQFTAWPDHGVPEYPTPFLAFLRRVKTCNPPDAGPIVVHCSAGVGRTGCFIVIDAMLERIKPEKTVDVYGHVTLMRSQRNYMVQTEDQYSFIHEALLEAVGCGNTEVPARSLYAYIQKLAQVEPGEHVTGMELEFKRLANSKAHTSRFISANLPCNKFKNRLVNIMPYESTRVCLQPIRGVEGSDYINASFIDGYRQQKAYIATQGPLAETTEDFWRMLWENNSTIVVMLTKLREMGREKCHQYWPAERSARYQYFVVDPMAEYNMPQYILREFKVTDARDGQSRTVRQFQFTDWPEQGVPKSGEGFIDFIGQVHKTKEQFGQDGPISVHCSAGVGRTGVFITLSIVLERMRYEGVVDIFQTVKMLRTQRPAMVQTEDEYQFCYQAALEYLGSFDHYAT
Chain of UniProt P26639 (P26639 whole entry): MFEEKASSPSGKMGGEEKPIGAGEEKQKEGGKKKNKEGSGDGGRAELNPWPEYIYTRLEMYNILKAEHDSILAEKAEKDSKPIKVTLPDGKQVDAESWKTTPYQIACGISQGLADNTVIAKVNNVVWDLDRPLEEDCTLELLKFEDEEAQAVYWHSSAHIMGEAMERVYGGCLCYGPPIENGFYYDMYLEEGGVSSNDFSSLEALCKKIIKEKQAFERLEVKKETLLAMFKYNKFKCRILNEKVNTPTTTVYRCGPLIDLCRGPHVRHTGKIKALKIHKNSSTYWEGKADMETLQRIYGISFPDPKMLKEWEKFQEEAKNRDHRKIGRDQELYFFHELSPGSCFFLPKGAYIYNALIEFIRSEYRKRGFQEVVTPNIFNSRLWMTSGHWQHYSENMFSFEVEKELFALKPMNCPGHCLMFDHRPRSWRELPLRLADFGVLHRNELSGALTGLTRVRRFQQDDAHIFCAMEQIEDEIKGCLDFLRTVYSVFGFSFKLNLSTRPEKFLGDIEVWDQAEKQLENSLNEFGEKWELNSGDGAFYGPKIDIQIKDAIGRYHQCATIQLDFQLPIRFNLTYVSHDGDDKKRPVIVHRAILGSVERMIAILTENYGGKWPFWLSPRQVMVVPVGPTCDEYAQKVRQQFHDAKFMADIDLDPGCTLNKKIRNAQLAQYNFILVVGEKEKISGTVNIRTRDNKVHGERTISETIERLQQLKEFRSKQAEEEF

The targets below were run with C#CCNC(=O)CCSSCCC(=O)NCCc1ccc(C=O)c(C=O)c1 (assay: lysine labeling ratio R10:1 (500 µM / 50 µM probe), SILAC-ABPP in living cells; higher = lower intrinsic lysine reactivity toward the probe, active = 2 or less). Settings: HeLa; probe concentrations 500 vs 50 µM.
How it was run: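 R, given per lysine, is the filtered median high-probe/low-probe MS1 peptide ratio, with the median then taken across forward and reverse replicates. Cells were living SILAC light and heavy HeLa cells in PBS at room temperature, labelled with 50 µM or 500 µM of an alkyne-tagged, disulfide-linked lysine probe. The ceiling applied is 20.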
In the case of “CLTA (lysine site: K242) (UniProt P09496)”, the “lysine labeling ratio R10:1” value was 5.68. For “ACTN4 (lysine site: K437) (UniProt O43707)”, the “lysine labeling ratio R10:1” value was 2.2. “TGFBR3 (lysine site: K314) (UniProt Q03167)” was tested, and the “lysine labeling ratio R10:1” value was 1.51 (active). For UniProt Q8WXI7 (lysine site: K13402), the “lysine labeling ratio R10:1” value was 5.02. For “LMO7 (lysine site: K1405) (UniProt Q8WWI1)”, the “lysine labeling ratio R10:1” value was 1.4 (active). With “JPT2 (lysine site: K67) (UniProt Q9H910)” the “lysine labeling ratio R10:1” value was 4.42. For “CCT5 (lysine site: K399) (UniProt P48643)”, the “lysine labeling ratio R10:1” value was 2.73. In the case of “L1CAM (lysine site: K119) (UniProt P32004)”, the “lysine labeling ratio R10:1” value was 3.56. For “HNRNPM (lysine site: K48) (UniProt P52272)”, the “lysine labeling ratio R10:1” value was 4.62. For “SRI (lysine site: K146) (UniProt P30626)”, the “lysine labeling ratio R10:1” value was 4.33. With UniProt P62316 (lysine site: K118) the “lysine labeling ratio R10:1” value was 6.15. UniProt P49720 (lysine site: K77) was tested, and the “lysine labeling ratio R10:1” value was 2.88. “TLN1 (lysine site: K428) (UniProt Q9Y490)” was tested, and the “lysine labeling ratio R10:1” value was 2.34. With “EPRS (lysine site: K666) (UniProt P07814)” the “lysine labeling ratio R10:1” value was 0.985 (active). For “CACNA2D1 (lysine site: K634) (UniProt P54289)”, the “lysine labeling ratio R10:1” value was 3.07. In the case of “MYH9 (lysine site: K613) (UniProt P35579)”, the “lysine labeling ratio R10:1” value was 1.78 (active). With “CALD1 (lysine site: K534) (UniProt Q05682)” the “lysine labeling ratio R10:1” value was 0.785 (active). UniProt P61978 (lysine site: K405) was tested, and the “lysine labeling ratio R10:1” value was 6.82. UniProt Q96TA1 (lysine site: K430) was tested, and the “lysine labeling ratio R10:1” value was 1.69 (active). With “PLOD2 (lysine site: K486) (UniProt O00469)” the “lysine labeling ratio R10:1” value was 2.27. For “SPTAN1 (lysine site: K1023) (UniProt Q13813)”, the “lysine labeling ratio R10:1” value was 9.87. In the case of “MSLN (lysine site: K487) (UniProt Q13421)”, the “lysine labeling ratio R10:1” value was 6.18. “EZR (lysine site: K438) (UniProt P15311)” was tested, and the “lysine labeling ratio R10:1” value was 3.51. “LAMC1 (lysine site: K1567) (UniProt P11047)” was tested, and the “lysine labeling ratio R10:1” value was 1.42 (active). For “ITGB1 (lysine site: K105) (UniProt P05556)”, the “lysine labeling ratio R10:1” value was 6.92. For “PTPRS (lysine site: K379) (UniProt Q13332)”, the “lysine labeling ratio R10:1” value was 2.21. “ITGA6 (lysine site: K953) (UniProt P23229)” was tested, and the “lysine labeling ratio R10:1” value was 3.1. “VAPA (lysine site: K174) (UniProt Q9P0L0)” was tested, and the “lysine labeling ratio R10:1” value was 1.89 (active). For “TFRC (lysine site: K180) (UniProt P02786)”, the “lysine labeling ratio R10:1” value was 2.39. In the case of UniProt Q15149 (lysine site: K4173), the “lysine labeling ratio R10:1” value was 1.95 (active). “PCBP2 (lysine site: K322) (UniProt Q15366)” was tested, and the “lysine labeling ratio R10:1” value was 4.37. With “HNRNPA1 (lysine site: K8) (UniProt P09651)” the “lysine labeling ratio R10:1” value was 4.27. For UniProt P26639 (lysine site: K36), the “lysine labeling ratio R10:1” value was 3.28. “SLC1A4 (lysine site: K239) (UniProt P43007)” was tested, and the “lysine labeling ratio R10:1” value was 1.94 (active). “S100A10 (lysine site: K28) (UniProt P60903)” was tested, and the “lysine labeling ratio R10:1” value was 5.79. With “XRCC6 (lysine site: K129) (UniProt P12956)” the “lysine labeling ratio R10:1” value was 1.62 (active). “DISP1 (lysine site: K908) (UniProt Q96F81)” was tested, and the “lysine labeling ratio R10:1” value was 3.35. For “FBLN1 (lysine site: K187) (UniProt P23142)”, the “lysine labeling ratio R10:1” value was 2.05. For UniProt Q15149 (lysine site: K1996), the “lysine labeling ratio R10:1” value was 3.69. With “SPTAN1 (lysine site: K39) (UniProt Q13813)” the “lysine labeling ratio R10:1” value was 2.65.
